Results published in PubChem BioAssay AID1159580 (chemical genetic matrix, 2015).
“And” between values parts separate entries of the source, which are not always exact repeats. Equal values may be shown once. In all, about 5,500 compounds went through this assay and about 2,000 (36%) were called active. Inconclusive results (about 18%) are left out. Rule as the data show it: active = normalized growth mostly below about 0.91 (no sharp cut-off); inconclusive = no clear call, values can overlap the other calls; inactive = mostly above about 0.92. This is one part of the list.

Assay: chemical genetic growth profiling, strain panel (AID 1159580);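 also: tested at 20 µM; growth read once vehicle control cultures reached saturation at 30 °C; 1 = growth at the plate median or of vehicle wells; lower values mean less growth of the strain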
Details: S. cerevisiae deletion strains, growth OD

Measured: normalized growth

COC(=O)NC(=S)Nc1ccccc1NC(=S)NC(=O)OC
inactive: locus YAL013W, strain DEP1, hits give low values 1 | locus YAL021C, strain ccr4, hits give low values 0.92 | locus YAL026C, strain drs2, hits give low values 0.975 | locus YAL030W, strain snc1, hits give low values 0.986 | locus YBL061C, strain skt5, hits give low values 0.99 | locus YBR009C, strain hhf1, hits give low values 0.973 | locus YBR021W, strain FUR4, hits give low values 1.02 | locus YBR023C, strain chs3, hits give low values 0.966 | locus YBR171W, strain sec66, hits give low values 0.974 | locus YBR229C, strain ROT2, hits give low values 1 | locus YBR231C, strain swc5, hits give low values 1 | locus YBR279W, strain paf1, hits give low values 0.983 | locus YCL011C, strain gbp2, hits give low values 0.978 | locus YCL016C, strain dcc1, hits give low values 0.974 | locus YCL029C, strain bik1, hits give low values 1.03 | locus YCL069W, strain vba3, hits give low values 0.978 | locus YCR088W, strain abp1, hits give low values 0.975 | locus YDL005C, strain med2, hits give low values 0.963 | locus YDL035C, strain GPR1, hits give low values 0.992 | locus YDL040C, strain nat1, hits give low values 0.973 | locus YDL074C, strain BRE1, hits give low values 1.03 | locus YDL101C, strain DUN1, hits give low values 1.02 | locus YDL134C, strain PPH21, hits give low values 1 | locus YDL185W, strain tfp1, hits give low values 1 | locus YDL192W, strain arf1, hits give low values 1.01 | locus YDR001C, strain nth1, hits give low values 0.976 | locus YDR069C, strain doa4, hits give low values 0.909 | locus YDR101C, strain arx1, hits give low values 1.01 | locus YDR137W, strain rgp1, hits give low values 0.945 | locus YDR150W, strain NUM1, hits give low values 0.996 | locus YDR159W, strain sac3, hits give low values 0.969 | locus YDR162C, strain NBP2, hits give low values 1.01 | locus YDR195W, strain ref2 1.04 | locus YDR297W, strain sur2, hits give low values 0.984 | locus YDR318W, strain mcm21, hits give low values 1.02 | locus YDR334W, strain swr1, hits give low values 0.972 | locus YDR335W, strain msn5, hits give low values 0.97 | locus YDR388W, hits give low values 1.02 | locus YDR502C, strain sam2, hits give low values 0.993 | locus YEL003W, strain gim4, hits give low values 0.959 | locus YEL037C, strain rad23, hits give low values 0.973 | locus YEL061C, strain CIN8 (second series), hits give low values 0.979 | locus YEL061C, strain CIN8, hits give low values 0.996 | locus YER015W, strain faa2, hits give low values 0.981 | locus YER016W, strain bim1, hits give low values 0.963 | locus YER110C, hits give low values 1.02 | locus YER111C, strain swi4, hits give low values 0.958 | locus YER155C, strain BEM2, hits give low values 1.01 | locus YER167W, strain BCK2, hits give low values 0.977 | locus YFR010W, strain ubp6, hits give low values 0.984 | locus YGL078C, strain dbp3, hits give low values 0.982 | locus YGL086W, strain mad1, hits give low values 0.997 | locus YGL167C, strain pmr1, hits give low values 0.976 | locus YGL173C, strain kem1, hits give low values 0.985 | locus YGL227W, strain vid30, hits give low values 0.977 | locus YGL240W, strain doc1, hits give low values 0.972 | locus YGL248W, strain PDE1, hits give low values 1.01 | locus YGL253W, strain hxk2, hits give low values 1 | locus YGR078C, strain PAC10, hits give low values 0.996 | locus YGR135W, strain pre9, hits give low values 1 | locus YGR229C, strain SMI1, hits give low values 0.986 | locus YGR252W, strain gcn5, hits give low values 0.981 | locus YHR013C, strain ard1, hits give low values 0.886 | locus YHR027C, strain rpn1, hits give low values 0.985 | locus YHR030C, strain SLT2, hits give low values 0.997 and 0.983 | locus YHR079C, strain IRE1 (second series), hits give low values 1.02 | locus YHR079C, strain IRE1, hits give low values 0.938 | locus YHR094C, strain hxt1, hits give low values 1.01 | locus YHR129C, strain ARP1, hits give low values 1.01 | locus YHR142W, strain chs7, hits give low values 0.943 | locus YHR200W, strain rpn10, hits give low values 1.01 | locus YIL066C, strain RNR3, hits give low values 1.01 | locus YIL073C, strain SPO22, hits give low values 0.999 | locus YIL125W, strain kgd1, hits give low values 0.998 | locus YIR030C, strain dcg1, hits give low values 1.02 | locus YJL092W, strain hpr5, hits give low values 0.977 | locus YJL095W, strain BCK1 (second series), hits give low values 0.978 | locus YJL095W, strain BCK1, hits give low values 1.04 and 0.967 | locus YJL115W, strain asf1, hits give low values 0.966 | locus YJL129C, strain trk1, hits give low values 0.939 | locus YJL134W, strain LCB3, hits give low values 1 | locus YJL154C, strain vps35, hits give low values 0.963 | locus YJL164C, strain tpk1, hits give low values 0.965 | locus YJL166W, strain qcr8, hits give low values 0.979 | locus YJL168C, strain set2, hits give low values 1.02 | locus YJL187C, strain SWE1 (second series), hits give low values 1.04 | locus YJL187C, strain SWE1, hits give low values 0.986 | locus YJR043C, strain POL32, hits give low values 1.04 | locus YJR066W, strain TOR1, hits give low values 0.87
active: locus YDR392W, strain spt3, hits give low values 0.724 | locus YER155C, strain BEM2 (second series), hits give low values 0.753
